Experimental data reported in the supplement of paper PMC10105736.
Values without a mark were called inactive.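 The calls were made as follows: active = MAPPIT score above the 99th percentile of random reference set scores in the same batch; inactive = at or below it.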

Tests used:
Assay in all cases: MAPPIT interaction score (arbitrary units); higher = stronger binary interaction signal, active = hit call of the paper
BORCS6 = details: MAPPIT configuration: N-C; pair source set: screen_3
Baldspot = details: MAPPIT configuration: N-C; pair source set: screen_4
EMC5 = details: MAPPIT configuration: N-C; pair source set: screen_3
Ude = details: MAPPIT configuration: N-C; pair source set: screen_3
Bfc = details: MAPPIT configuration: N-C; pair source set: screen_4
CG17376 = details: MAPPIT configuration: N-N; pair source set: screen_1
CG42565 = details: MAPPIT configuration: N-C; pair source set: screen_4
CG42688 = details: MAPPIT configuration: N-C; pair source set: screen_4
aspr = details: MAPPIT configuration: N-N; pair source set: Curagen_low_conf
fok = details: MAPPIT configuration: N-C; pair source set: screen_3
BicD = details: MAPPIT configuration: N-C; pair source set: Lit-BM-16
Bet1 = details: pair source set: Lit-BM-16
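Also: HEK293T cells with Epo stimulation, STAT-responsive firefly luciferase reporter, fold induction versus unstimulated cells divided by the larger fold induction of two negative controls lacking either bait or prey.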

B1: Blos1 (protein)
chain: MLTSMVKEHHKEQAKRKQEQEVRRKEAIEASNELTQSLVDTLNVGVAQAYLNQKRLDAEAKQLHLGATNFAKQTHQWLQLIDQFSTALKDLGDVENWARSIEGDMHTINQTLELAYKASRATQTSSGAGTSLEASTSASASANPSAT
- MAPPIT interaction score (BORCS6): 2.8

B2: oxt (protein)
chain: MEQSVSARWLKRYRAFFLILLLIVAIQLFLAYKSLDIVGGGSGSGFDAAEAPASPPPPHAQARVQPPARTKLTAQQLGFQPECDILAREAISALQRAKTKDCREHIAQIACAIQAGRFYAPQLRSSCPAGNHTANVSLGCFKDEKDRRLLAGYYSSSKTSNSPAKCVELCLQSGYPYAGVQYGRECFCGYDPPPKASKLPDSSCNTKCLGNAKEICGGFYAMNIYETGIAKFTAQLAATTPSEETKRVRIAFLLTLNGRALRQVHRLLKALYAPEHVYYIHVDERQDYLYRKLLELESKFPNIRLARKRFSTIWGGASLLTMLLQCMEDLLQSNWHWDFVINLSESDFPVKTLDKLVDFLSANPGRNFVKGHGRETQKFIQKQGLDKTFVECDTHMWRIGDRKLPAGIQVDGGSDWVALSRPFVGYVTHPREDDELLQALLKLFRHTLLPAESFFHTVLRNTKHCTSYVDNNLHVTNWKRKQGCKCQYKHVVDWCGCSPNDFKPEDWPRLQATEQKSLFFARKFEPVINQAVLLQLEEWLYGPYTSEYANLHGYWQSLYHHEDVHGSGDDLARSIGDSVMRLSARQAKLYPLELIELTHYLHRDQYKGFLVRYRARGSTGKPLHLETRVRPTQQGKLARNARFSKRLRNFEVSTDFDQKEQIARNFGKLLGPQSDLLLSYTLQANADSGAASHSYNLTLLWIDPLGRLQDFNELHVEDSTSDVINHSKTLLKHPITPGIWTAKLIGRNSIYAQLKFLIAPLAYYKGYPLAKSSDAEALNAGLTVALPEDFEMPVEWQQHLQTDDEQFTMREESLAKGKMLGQELHSWIDGLVGQFFQLRESCVVEADSEVSLPLCSDAPWSSLAPDPKSDVDALLK
- MAPPIT interaction score (Baldspot): 0.0528
- MAPPIT interaction score (EMC5): -0.000675
- MAPPIT interaction score (Ude): 0.189

B3: disco (protein)
chain: MEHIMNPFMSPAYLLGHGPHSHQHVHSHLPSHPQPNAASPASSPGGSSGSGSGSAAGSGTGSGSSLKPRRWGSPPINLAGQFINPATGKKRVQCSICFKTFCDKGALKIHFSAVHLREMHKCTVEGCNMVFSSRRSRNRHSANPNPKLHSPHIRRKISPHDGRTAQQFPVFSPGTAAAAAAVAGRLPVAFPGLLPPPPPHHGHHPYVMFGGQAGLHGLGLLSTGCQDPDSGSVDNEQDADPEDDNDFVYVDMQANSSSPAASSEDQEEHERDNEQDEEMHCSLSLASSSSIAADEERAADQPLDFSLHKRRKSEQDREQEQEQEQEREREAEKEQEQDVESDKEHEPEQEHELEREKRSPSDAFSMDQLLGKRKRHDSTASSSACSTAAASSASSSSASASANPPQTSIKMDLDPDSDSAYMTSRRQMLPLPVLDLEEHHHLRLLQTQMFAAAAAAAATSQAPPTAFLPAGSPVDLAKDSPPMWSLLSEMYRSMLLKTQHQQYNHHHQLQQQHQQEQHHHLTLSHHHQEQHHHLGHHHMGHHHHHHHQHHQQQPQQQSPAATNAPISV
- MAPPIT interaction score (Bfc): 1.54
- MAPPIT interaction score (CG17376): 0.354
- MAPPIT interaction score (CG42565): 2.57
- MAPPIT interaction score (CG42688): 2.18
- MAPPIT interaction score (aspr): -0.256
- MAPPIT interaction score (fok): 0.776

B4: BicD (protein)
chain: MSSASNNGPSADQSVQDLQMEVERLTRELDQVSSASAQSAQYGLSLLEEKSALQQKCEELETLYDNTRHELDITQEALTKFQTSQKVTNKTGIEQEDALLNESAARETSLNLQIFDLENELKQLRHELERVRNERDRMLQENSDFGRDKSDSEADRLRLKSELKDLKFRETRMLSEYSELEEENISLQKQVSSLRSSQVEFEGAKHEIRRLTEEVELLNQQVDELANLKKIAEKQMEEALETLQGEREAKYALKKELDGHLNRESMYHISNLAYSIRSNMEDNASNNSDGEEENLALKRLEADLSTELKSPDGTKCDLFSEIHLNELKKLEKQLESMESEKTHLTANLREAQTSLDKSQNELQNFMSRLALLAAHVDALVQLKKQIDVKEQGKEGGQKKDELEQQLRALISQYANWFTLSAKEIDGLKTDIAELQKGLNYTDATTTLRNEVTNLKNKLLATEQKSLDLQSDVQTLTHISQNAGQSLGSARSTLVALSDDLAQLYHLVCTVNGETPTRVLLDHKTDDMSFENDSLTAIQSQFKSDVFIAKPQIVEDLQGLADSVEIKKYVDTVSDQIKYLKTAVEHTIDMNKHKIRSEGGDALEKVNTEEMEELQEQIVKLKSLLSVKREQIGTLRNVLKSNKQTAEVALTNLKSKYENEKIIVSDTMSKLRNELRLLKEDAATFSSLRAMFAARCEEYVTQVDDLNRQLEAAEEEKKTLNQLLRLAVQQKLALTQRLEEMEMDREMRHVRRPMPAQRGTSGKSSFSTRPSSRNPASSNANPF
- MAPPIT interaction score (BicD): -0.381

B5: Gos28 (protein)
chain: MGGSSYDVLRKQARSLENEIDLKLVAFSKIGAGSGGGGSGGLGGVDTSPLLGEHVFDSLSEEIEQMLEKLSSLNESMSDLPASGAAAMHTLQRHREILQGYRQEFNKICANHTMRIEREELLRGSGLATSSGSPSISGLNRREMYLKESGHLNSASHLVNDQINIAIETRDHLHAQRQAFKRLQTRFNDISNRFPLISSLIQRINIKKRRDSLILGAVIGFCVILLLLYAFN
- MAPPIT interaction score (Bet1; MAPPIT configuration: N-C): -0.272
- MAPPIT interaction score (Bet1; MAPPIT configuration: N-N): -0.1
